Laboratory results as given in PubChem BioAssay (Tox21).
Results filed as inconclusive are left out. Unmarked numbers belong to inactive results. Calls of active or inactive are those of the source. Calls follow the shape of the dose curve; as a rule, active = well fitted inhibition curve with a large enough effect in the repeat runs; inconclusive = weak or mixed curves; inactive = no such curve, though single readings can be large or run the other way.

The compounds below were run against Cytochrome P450 2D6 (Homo sapiens) (UniProt P10635) (assay: Cytochrome P450 Family 2 Subfamily D Member 6 (CYP2D6) small molecule antagonists: luciferase reporter qHTS assay (AID 1671196; also: nearly all actives have a fitted effect of over 50% in size)). Conditions: P450-Glo CYP2D6 enzyme assay, luciferin luminescence, 1 h; series mostly up to 115 µM; activity change, negative = inhibition: at the top concentration.
In short: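 CYP2D6 enzyme–substrate mix was held with compound for 10 min at room temperature, then NADPH regeneration solution was added and the reaction ran 1 h at room temperature. Luciferin product was detected by luminescence after 20 min with detection reagent.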
% is scaled to controls: 0 for no effect and ±100 for the full control effect; potency is read from the fitted curve at half-maximal effect.

Cytochrome P450 2D6 (Homo sapiens), sequence (P10635 whole entry, looked up): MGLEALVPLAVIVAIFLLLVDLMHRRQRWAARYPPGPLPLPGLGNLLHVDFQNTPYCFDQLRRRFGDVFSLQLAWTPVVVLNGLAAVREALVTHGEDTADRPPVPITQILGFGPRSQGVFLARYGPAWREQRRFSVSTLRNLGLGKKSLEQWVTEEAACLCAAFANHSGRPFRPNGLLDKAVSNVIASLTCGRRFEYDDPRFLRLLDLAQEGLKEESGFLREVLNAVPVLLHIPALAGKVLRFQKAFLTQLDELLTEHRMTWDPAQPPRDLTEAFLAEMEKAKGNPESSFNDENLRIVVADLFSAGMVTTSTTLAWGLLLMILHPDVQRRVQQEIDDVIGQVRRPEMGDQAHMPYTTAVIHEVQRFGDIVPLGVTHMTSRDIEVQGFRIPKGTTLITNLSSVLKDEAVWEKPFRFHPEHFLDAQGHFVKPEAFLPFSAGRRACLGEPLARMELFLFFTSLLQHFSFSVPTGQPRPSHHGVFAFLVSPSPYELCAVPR

`CC(=O)CC(C)(C)C1CCCCC1` was tested. Which “activity change, negative = inhibition” value did it give?
Its value is -0.395%.

Which “activity change, negative = inhibition” value does the source give for `C[C@H](NC(CCc1ccccc1)C(=O)O)C(=O)N1CCC[C@H]1C(=O)O` (stereo partly specified) here?
The value was 0.83% [at 53 µM].

For `CCC(=O)OC(C)c1ccccc1` (stereo unspecified), which “activity change, negative = inhibition” value is on record?
Its value is -1.31%.

With `OC[C@]1(O)OC[C@@H](O)[C@H](O)[C@@H]1O` as the compound, how does the Potency read?
Its Potency is “inactive”.

For `C=COCC1CCC(CO)CC1` (stereo unspecified), which “activity change, negative = inhibition” value is on record?
Its value is 18%.

How did the “activity change, negative = inhibition” value turn out when `CC1=CC(C)C(C=O)CC1` (stereo unspecified) was run?
The value was -1.22%.

How did the “activity change, negative = inhibition” value turn out when `CCc1ccc(O)c(OC)c1` was run?
Its value is -7.85%.

With `CN1C(=O)N(C)C(O)C1O` (stereo unspecified) as the compound, how does the “activity change, negative = inhibition” value read?
The value was -9.1%.

With `COC(=O)CC(C)=O` as the compound, how does the “activity change, negative = inhibition” value read?
The value was -16%.

`CC/C=C\CC/C=C/CO` was tested. Which “activity change, negative = inhibition” value did it give?
Its value is 0.173%.

How did the “activity change, negative = inhibition” value turn out when `CCCCCCCCCCCCCCCCC` was run?
The value was -7.76%.

With `O=C1CCCC(=O)C1` as the compound, how does the “activity change, negative = inhibition” value read?
The value was -13%.

With `Nc1c[n+](N2CCOCC2)no1` as the compound, how does the “activity change, negative = inhibition” value read?
Its value is -11.1% [at 53 µM].

For `CO[C@]12C[C@@H](COC(=O)c3cncc(Br)c3)CN(C)[C@@H]1Cc1cn(C)c3cccc2c13`, which Potency is on record?
The Potency was 0.0692 µM (active).

For `COC(=O)NN`, which “activity change, negative = inhibition” value is on record?
Its value is -6.63%.

With `O=C1CCCCCCCCCCCN1` as the compound, how does the Potency read?
Its Potency is “inactive”.

For `CCCCCCCCCCCCCC=O`, which Potency is on record?
The Potency was 2.78 µM (active).

For `O=C(c1ccccc1)C1CCCCC1`, which “activity change, negative = inhibition” value is on record?
Its value is -16.2%.

Which Potency does the source give for `O=C1CCCN1C1CCCCC1` here?
Its Potency is 35.6 µM (active).

`Cc1c(O)cccc1O` was tested. Which “activity change, negative = inhibition” value did it give?
The value was -16.8%.

With `Cc1ccc(Cl)cc1Cl` as the compound, how does the “activity change, negative = inhibition” value read?
Its value is -2.21%.

For `CCC(C)C1CCCCC1=O` (stereo unspecified), which “activity change, negative = inhibition” value is on record?
The value was -0.715%.

How did the “activity change, negative = inhibition” value turn out when `COC(=O)c1cc(C(=O)OC)cc(S(=O)(=O)O)c1` was run?
Its value is -2.55%.

How did the “activity change, negative = inhibition” value turn out when `C=C(C)C(=O)OCCCCCCCC(C)C` was run?
Its value is -14.9%.

`CCC(C)S` (stereo unspecified) was tested. Which activity change, negative = inhibition did it give?
The activity change, negative = inhibition was -10.7% [at 4.07 µM].

How did the “activity change, negative = inhibition” value turn out when `O=c1cc(CO)occ1O` was run?
The value was -5.04% [at 53 µM].

What follows are compounds tested against Cytochrome P450 2C19 (Homo sapiens) (UniProt P33261) (assay: Cytochrome P450 Family 2 Subfamily C Member 19 (CYP2C19) small molecule antagonists: luciferase reporter qHTS assay (AID 1671197; also: nearly all actives have a fitted effect of over 65% in size)). Conditions: P450-Glo CYP2C19 enzyme, luciferin luminescence, 1 h; series mostly up to 52.9 µM; activity change, negative = inhibition: at the top concentration.
In short: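 CYP2C19 P450-Glo, 1536-well qHTS. Cpd + enzyme/proluciferin substrate 10 min RT; + NADPH regen, 37C 1 h; stop with luciferin detection reagent, 20 min RT, luminescence (RLU). Pos ctrl ketoconazole.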

Cytochrome P450 2C19 (Homo sapiens), sequence (P33261 whole entry, looked up): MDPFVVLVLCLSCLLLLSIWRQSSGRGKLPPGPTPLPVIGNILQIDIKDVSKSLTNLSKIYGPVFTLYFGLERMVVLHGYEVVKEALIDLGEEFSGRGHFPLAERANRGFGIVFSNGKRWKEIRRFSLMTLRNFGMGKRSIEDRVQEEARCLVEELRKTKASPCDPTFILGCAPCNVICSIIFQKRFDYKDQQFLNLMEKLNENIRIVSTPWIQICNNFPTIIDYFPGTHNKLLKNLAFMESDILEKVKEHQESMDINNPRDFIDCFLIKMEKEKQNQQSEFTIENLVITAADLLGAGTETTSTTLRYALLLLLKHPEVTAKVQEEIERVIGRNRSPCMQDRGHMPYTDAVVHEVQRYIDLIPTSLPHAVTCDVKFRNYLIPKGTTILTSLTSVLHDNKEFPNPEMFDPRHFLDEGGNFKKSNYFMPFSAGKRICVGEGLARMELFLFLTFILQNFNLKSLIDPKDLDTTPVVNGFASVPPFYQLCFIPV

How did the “activity change, negative = inhibition” value turn out when `CC(=O)N(CC(O)CO)c1c(I)c(C(=O)NCCO)c(I)c(C(=O)NCC(O)CO)c1I` (stereo unspecified) was run?
Its value is 12.6%.

`NC(=O)COCCN1CCN(C(c2ccccc2)c2ccc(Cl)cc2)CC1` (stereo unspecified) was tested. Which “activity change, negative = inhibition” value did it give?
Its value is 15.8%.

For `CC(=O)CC(C)(C)C1CCCCC1`, which “activity change, negative = inhibition” value is on record?
Its value is 0.606% [at 115 µM].

Which “activity change, negative = inhibition” value does the source give for `C[C@H](NC(CCc1ccccc1)C(=O)O)C(=O)N1CCC[C@H]1C(=O)O` (stereo partly specified) here?
The value was -12.4%.

For `CCC(=O)OC(C)c1ccccc1` (stereo unspecified), which “activity change, negative = inhibition” value is on record?
The value was 23.1% [at 115 µM].

With `OC[C@]1(O)OC[C@@H](O)[C@H](O)[C@@H]1O` as the compound, how does the Potency read?
Its Potency is “inactive”.

`C=COCC1CCC(CO)CC1` (stereo unspecified) was tested. Which “activity change, negative = inhibition” value did it give?
The value was 0.619% [at 115 µM].

Which “activity change, negative = inhibition” value does the source give for `CC1=CC(C)C(C=O)CC1` (stereo unspecified) here?
The value was 1.73% [at 115 µM].

`CN1C(=O)N(C)C(O)C1O` (stereo unspecified) was tested. Which “activity change, negative = inhibition” value did it give?
The value was -26.6% [at 115 µM].

How did the “activity change, negative = inhibition” value turn out when `COC(=O)CC(C)=O` was run?
Its value is -12.2% [at 115 µM].

With `CC/C=C\CC/C=C/CO` as the compound, how does the “activity change, negative = inhibition” value read?
The value was 8.68% [at 115 µM].

With `CCCCCCCCCCCCCCCCC` as the compound, how does the “activity change, negative = inhibition” value read?
The value was -1.71% [at 115 µM].

How did the “activity change, negative = inhibition” value turn out when `O=C1CCCC(=O)C1` was run?
The value was -19.1% [at 115 µM].

For `Nc1c[n+](N2CCOCC2)no1`, which “activity change, negative = inhibition” value is on record?
The value was 1.51%.

With `CO[C@]12C[C@@H](COC(=O)c3cncc(Br)c3)CN(C)[C@@H]1Cc1cn(C)c3cccc2c13` as the compound, how does the Potency read?
Its Potency is 2.45 µM (active).

`CC(C)(c1ccc(O)cc1)c1ccc(O)cc1` was tested. Which Potency did it give?
The Potency was “inactive”.

Which “activity change, negative = inhibition” value does the source give for `O=C(O)c1ccccc1OP(=O)(O)O` here?
Its value is 12.8%.

How did the activity change, negative = inhibition turn out when `CCCCCCCCCCCCCC=O` was run?
Its activity change, negative = inhibition is -12.1% [at 10.5 µM].

`O=C(c1ccccc1)C1CCCCC1` was tested. Which Potency did it give?
The Potency was 71 µM (active).

`NCCCNCCSP(=O)(O)O` was tested. Which activity change, negative = inhibition did it give?
The activity change, negative = inhibition was -2.49% [at 10.5 µM].

With `Cc1ccc(Cl)cc1Cl` as the compound, how does the “activity change, negative = inhibition” value read?
The value was -10.9% [at 115 µM].

`CCC(C)C1CCCCC1=O` (stereo unspecified) was tested. Which “activity change, negative = inhibition” value did it give?
Its value is -2.2% [at 115 µM].

For `CN1CCCC1`, which “activity change, negative = inhibition” value is on record?
Its value is 0.0498% [at 115 µM].

`CCOC(=O)c1ccc(C)cc1` was tested. Which “activity change, negative = inhibition” value did it give?
Its value is 23.9% [at 115 µM].

For `COC(=O)c1cc(C(=O)OC)cc(S(=O)(=O)O)c1`, which “activity change, negative = inhibition” value is on record?
Its value is -20% [at 115 µM].

For `C=C[Si](OC(=C)C)(OC(=C)C)OC(=C)C`, which Potency is on record?
The Potency was 39.9 µM (active).

How did the Potency turn out when `C=C(C)C(=O)OCCCCCCCC(C)C` was run?
Its Potency is 71.5 µM (active).

How did the activity change, negative = inhibition turn out when `CCC(C)S` (stereo unspecified) was run?
The activity change, negative = inhibition was 8.24% [at 4.07 µM].

With `O=c1cc(CO)occ1O` as the compound, how does the “activity change, negative = inhibition” value read?
The value was 25%.

With `CN(C)CCCNCCCN(C)C` as the compound, how does the “activity change, negative = inhibition” value read?
The value was -16.2% [at 115 µM].
